# Assays:
# Experiment in all cases: PBM binding z-score (relative to random genomic background probes); higher = stronger binding; sequences stand for … in GC…GCGATTGACAGCGTAGAATGAAGG
# [1] = tested on: RARb homodimer (NR concentration 270 nM)
# Method in brief: (§1)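 Each nuclear receptor dimer, without ligand, was incubated for 1 h on custom Agilent 4×180K protein-binding microarrays. Binding was detected with antibodies against each partner (one per run), and scanned fluorescence was regression-normalized. The binding z-scores are referenced to random human genomic background probes.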
# [2] = tested on: RARg:RXRa (NR concentration 270 nM, RXRa partner concentration 90 nM)
# Method in brief: as §1
# [3] = tested on: RARg homodimer (NR concentration 270 nM)
# Method in brief: as §1
# [4] = tested on: RXRa DBDmut IVT, anti-RXR (DBD mutation: RXRa K156A/R161A, NR concentration 90 nM)
# Method in brief: as §1
# [5] = tested on: RXRa homodimer (NR concentration 180 nM)
# Method in brief: as §1
# [6] = tested on: THRa:RXRa (NR concentration 90 nM, RXRa partner concentration 90 nM)
# Method in brief: as §1
# [7] = tested on: THRa homodimer (NR concentration 90 nM)
# Method in brief: as §1
# [8] = tested on: VDR homodimer (NR concentration 270 nM)
# Method in brief: as §1
Sequence,PBM binding z-score [1],PBM binding z-score [2],PBM binding z-score [3],PBM binding z-score [4],PBM binding z-score [5],PBM binding z-score [6],PBM binding z-score [7],PBM binding z-score [8]
CCTATTAGTTGACCATACGGGCAACCGAAGCTCG,1.12,0.753,0.421,0.337,0.116,0.0977,0.187,0.509
TCATATAGGTAATACAGGTCAAAGTCGGCATCTA,3.29,2.91,2.37,2.04,3.63,2.71,1.24,2.13
CCTGCTAGGTCATGCTCAGCTAATCTACAGTATG,2.76,3.89,4.39,2.05,2.4,2.57,0.87,0.178
CAAACTAGGTCACATAGGTCAAAGTCCGTGCGTA,4.67,5.93,6.3,2.56,5.67,4.09,1.78,3.91
TGTCAAAGTTCAAACGTAACGTAAGTATCCACAC,3.89,5.71,6.15,4.86,5.15,2.12,-0.319,4.63
TCTCGGAGGACACGAAAGGTCAAAGCTCGACATC,5.19,5.82,6.04,1.63,5.82,4.18,1.76,2.51
TGAATGAGGTTAAGGATCAGGGAACGTGGCGTCG,0.892,1.97,1.38,0.394,2.62,2.49,0.88,0.15
ATCTCTAGGTAACAAGTTCAGTTAAAGAGAGGAC,1.9,1.37,1.45,0.748,0.837,1.73,1.16,2.34
ATTATTAGTTGACTTAGGGCAACCGATACGACGC,1.41,1.11,1.23,0.507,0.918,1.65,1.03,1.41
ACAGACAGGTGATTGAAGGTAACTCAGCTGGACG,-0.184,0.204,0.419,-0.0738,0.195,1.92,-0.247,-0.308
TATACAGGGTCAAATGCCAGAGTACGAATGTCGA,3.11,5.88,4.98,3.42,6.54,3.6,0.982,3.62
CCTTACGGCTCACTCCAGGTTATAGCATCGGAGT,0.313,-0.122,0.148,0.487,-0.0506,1.15,0.628,0.0912
TCTAGTTGGTCACGGCGGTCACACACGACGGGTA,2.92,2.1,2.76,0.889,1.34,0.79,0.372,0.652
AGTCAAAGTTCAGGACGAGGTATCGTAAAGCACG,2.81,4.03,4.67,2.93,2.81,2.54,0.691,2.06
TCTTGTAGATCAATAGAGGTTAAGATAGTGCGCT,1.21,0.947,0.501,0.749,1.75,2.51,-0.429,0.0861
TCTCGGAGGATACGAAAGGTCAGAGCTCGACATC,4.38,4.12,3.73,0.587,4.38,2.98,0.363,0.361
CGATCTAGGTCATCCAGGACAGTGAATACATTGA,3.01,4.03,4.66,2.18,2.71,3.78,2.35,2.06
GCTATTAGATGAAAGGGCAACCGAATGATTCTCG,1.76,0.991,1.24,0.654,1.17,0.435,-0.425,-0.071
TAGCCTAGGTCAGATCGGGCTAGTATACGCTATA,1.59,2.48,3.26,-0.66,1.34,3.37,-0.538,-0.698

Sequence,PBM binding z-score [1],PBM binding z-score [2],PBM binding z-score [3],PBM binding z-score [4],PBM binding z-score [5],PBM binding z-score [6],PBM binding z-score [7],PBM binding z-score [8]
ACTTTTAGTTGACTTAGGGCAACCGATACGACGC,1.37,1.1,1.22,1.12,0.756,1.64,0.763,0.282
ATATGTAGGTTACATCCGGGTCATACAGGCTATG,2.77,3.85,2.26,0.757,3.05,4.01,2.3,2.26
TCTATTAGTTGATTAGGGCAATCGAAACAGCGGA,0.402,0.658,0.528,0.966,0.804,0.453,0.15,0.435
ATCTCTAGGTAAAAGTTAAGTGAATCCCGAGGAT,-0.425,0.121,0.586,-0.231,0.0332,0.344,-0.106,0.265
CAAACTAGGTCAAGGTTAAAGTCGGTTTGTGCCA,3.76,4.29,5.18,1.95,3.67,3.56,1.82,1.79
TCATATAGGTAAAAGTTGAAAGTCGGTGTGGTAA,0.645,0.703,0.395,1.69,1.83,0.586,-0.0355,0.425
TATACAGGGTCAAAGCCCAGAGTACGAATGTCGA,2.97,5.26,4.63,3.03,5.9,3.23,0.46,2.85
TAATATAGGTAAATGCTAGGTGAAAGTCCGATCT,0.28,0.642,0.601,0.344,0.568,1.4,0.419,0.275
ATCTCCAGGTAAGACTCAGTTCAGTGAAGAACGC,0.752,0.584,0.474,0.412,0.366,1.1,1.32,1.27
CGCCCAAGGTCAAGGTCAGTGAAAGAGACTCGAA,5.33,6.54,7.08,3.25,6.2,4.42,3.53,2.96
ATCTCTAGCTAAAGATAGTTCAGTGAATGCAAAT,0.481,0.461,0.353,-0.2,0.159,0.114,-0.112,0.516
GCAGACAGGTGAAACGCAGGTACCTCAGGGTGGC,-0.353,0.0657,0.145,-0.949,0.343,0.295,-0.722,-0.935
CCTCGGAGGACAGAAGCTCAGAGCTGTCCGCTTT,-0.763,-0.638,-0.103,-0.29,-0.985,-0.606,-1.12,-0.819
CGTCCAAGGTCAAAGCTCAGTGAAGAGATGACGG,3.72,5.9,6.4,3.56,5.49,3.63,2.02,2.15
CCTAGCAGGCCAATCTGGGTCACTCACGGCTTGA,2.23,1.18,1.36,0.336,0.802,3.47,0.637,0.103
GCTATTAGTTGAAAGGGCAACCTAATGATTCTCG,2.01,1.35,1.38,0.966,1.24,0.901,-0.0101,0.284
AGAGCGAGGGCAATGAGTTGATAGCACGGGTGGC,0.903,1.19,1.31,1.48,0.736,0.613,-0.514,2.82
CCTACTGGGCCAATCAGAGGTCATTGATCATATG,4.14,4.56,3.26,0.861,3.82,3.13,1.38,3.81
CCTGATAGGTCAATGGTCAGCTAAAGCAGCTCGC,3.38,4.62,4.89,1.32,3.76,1.72,-0.0298,0.339

Sequence,PBM binding z-score [1],PBM binding z-score [2],PBM binding z-score [3],PBM binding z-score [4],PBM binding z-score [5],PBM binding z-score [6],PBM binding z-score [7],PBM binding z-score [8]
ATCTCTAGGTACGACTCAGTTCAGTGAAGAACGC,0.848,0.255,0.331,1.19,0.123,0.879,0.878,2.02
TGAATGAGGTTGAAGATCAGGGAACGTGGCGTCG,-0.485,0.258,0.179,-0.182,0.787,0.467,-0.42,-0.192
CCTCGGAGGACAACAGGAGGTCGGAGCTGCCAGA,1.42,1.08,1.36,0.0321,0.223,1.35,0.0235,0.16
GCTTGCGGGTCAAAGGTTATAGCATGAATAGAAT,2.73,6.3,4.14,2.1,8.79,3.83,-0.22,0.927
GCGACTGGGGCATCGGCAGGTTACCATAACTTAA,1.07,1.17,0.592,-0.207,0.141,1.11,0.42,-0.113
GCTGCTAGGTCAACTGACGGTCAGCTAAAGCTCG,4.31,6.76,5.94,1.64,3.33,3.21,0.993,-0.00537
ACCTCTAGGTAACAAGTTCAGTGAAAGAGAGGAC,1.85,1.11,1.08,0.979,0.678,1.21,0.425,2.2
TCATATACGTAAAGGTGAAAGTCGAACGATATGA,1.53,1.65,1.22,0.638,2.1,1.13,-0.853,-0.424
CAAACTATGTCAAAGGTCAAAGTCGAGCCAACCA,5.04,7.01,6.39,1.75,8.43,3.81,1.14,2.88
ACTCGGAGGACAAAGGTCAGAGCGACGCCAGTGA,4.63,6.19,5.38,1.24,5.37,3.66,0.5,1.18
GCGCCTGGGGCAAAGCAGGTTACCATAAGGTTGG,0.951,0.319,0.493,-0.424,0.237,2.96,-0.193,-0.387
GCTAGCAGGCCATTTGCGTCACTCAATGACGGGC,-0.848,-0.404,-0.336,-0.115,-0.347,-0.649,-0.795,-0.529
CAAACTAGGTCACCGGAAGGTTAAAGTCCGCATG,4.56,6.51,5.79,2.08,4.2,3.84,2.36,1.28
GCTATTAGTTGAAAGAGCAACCGAATGATTCTCG,-0.533,-0.181,0.242,0.464,0.226,-0.376,-0.896,-0.22
CCTACTGAGCCAAAGGTCATTGATTCCAATGCTC,4.56,5.34,4.83,2.32,5.76,3.33,1.26,3.3
CCTACTGGGCCAAAGGTCATCGATTCCAATGCTC,4.9,6.09,5.38,0.987,7.08,3.65,0.966,2.04
AGAATGAGGTTATAGGTAGATCAGGGAAGAAAGT,1.39,1.63,1.08,1.35,2.15,2.45,1.42,1.24
ATCTCTAGGTAAAGATAGCTCAGTGAATGCAAAT,-0.409,0.141,0.459,-0.409,-0.19,-0.00233,-0.226,-0.379

# — the supplement of paper PMC6555819
